# Measurements reported in PubChem BioAssay (Tox21).
# Where “and” joins values, the source holds several entries; their conditions need not be identical. Equal values may be shown once. Records with an inconclusive call do not appear. Entries that show only a call come without a potency. Calls of active or inactive are those of the source. Calls come from the whole dose curve; as a rule, active = well fitted curve in the direction sought with a large enough effect in the repeat runs; inconclusive = weak or mixed curves; inactive = no such curve, though single readings can be large; an effect the other way counts as inactive or inconclusive.
# What was measured:
# [1] = molecular target: Cytochrome P450 1A2 (Homo sapiens) (UniProt P05177); assay: Cytochrome P450 Family 1 Subfamily A Member 2 (CYP1A2) small molecule antagonists: luciferase reporter qHTS assay (AID 1671199)
# Chain of Cytochrome P450 1A2 (Homo sapiens) (P05177 whole entry, looked up): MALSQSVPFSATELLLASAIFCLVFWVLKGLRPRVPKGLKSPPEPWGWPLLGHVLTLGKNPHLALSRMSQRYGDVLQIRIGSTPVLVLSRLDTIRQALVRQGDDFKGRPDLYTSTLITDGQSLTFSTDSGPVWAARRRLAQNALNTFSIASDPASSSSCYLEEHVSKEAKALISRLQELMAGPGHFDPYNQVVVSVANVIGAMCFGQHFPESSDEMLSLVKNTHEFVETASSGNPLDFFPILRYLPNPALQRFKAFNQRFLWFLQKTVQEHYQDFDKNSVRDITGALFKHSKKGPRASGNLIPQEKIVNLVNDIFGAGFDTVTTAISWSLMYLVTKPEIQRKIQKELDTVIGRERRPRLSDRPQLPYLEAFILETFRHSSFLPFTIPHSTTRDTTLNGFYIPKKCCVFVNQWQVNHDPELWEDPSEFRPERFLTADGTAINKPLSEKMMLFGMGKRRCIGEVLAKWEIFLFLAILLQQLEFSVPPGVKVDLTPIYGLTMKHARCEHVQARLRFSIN
# Procedure, shortened: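 CYP1A2 turnover of a luminogenic substrate was quantified after 1 h with NADPH regeneration at room temperature. Furafylline served as positive control.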
# [2] = molecular target: Voltage-gated inwardly rectifying potassium channel KCNH2 (Homo sapiens) (UniProt Q12809); assay: Human Ether-a-go-go-Related Gene (hERG) channel small molecule antagonists: fluorescence cell-based qHTS assay (AID 1671200)
# Chain of Voltage-gated inwardly rectifying potassium channel KCNH2 (Homo sapiens) (Q12809 whole entry, looked up): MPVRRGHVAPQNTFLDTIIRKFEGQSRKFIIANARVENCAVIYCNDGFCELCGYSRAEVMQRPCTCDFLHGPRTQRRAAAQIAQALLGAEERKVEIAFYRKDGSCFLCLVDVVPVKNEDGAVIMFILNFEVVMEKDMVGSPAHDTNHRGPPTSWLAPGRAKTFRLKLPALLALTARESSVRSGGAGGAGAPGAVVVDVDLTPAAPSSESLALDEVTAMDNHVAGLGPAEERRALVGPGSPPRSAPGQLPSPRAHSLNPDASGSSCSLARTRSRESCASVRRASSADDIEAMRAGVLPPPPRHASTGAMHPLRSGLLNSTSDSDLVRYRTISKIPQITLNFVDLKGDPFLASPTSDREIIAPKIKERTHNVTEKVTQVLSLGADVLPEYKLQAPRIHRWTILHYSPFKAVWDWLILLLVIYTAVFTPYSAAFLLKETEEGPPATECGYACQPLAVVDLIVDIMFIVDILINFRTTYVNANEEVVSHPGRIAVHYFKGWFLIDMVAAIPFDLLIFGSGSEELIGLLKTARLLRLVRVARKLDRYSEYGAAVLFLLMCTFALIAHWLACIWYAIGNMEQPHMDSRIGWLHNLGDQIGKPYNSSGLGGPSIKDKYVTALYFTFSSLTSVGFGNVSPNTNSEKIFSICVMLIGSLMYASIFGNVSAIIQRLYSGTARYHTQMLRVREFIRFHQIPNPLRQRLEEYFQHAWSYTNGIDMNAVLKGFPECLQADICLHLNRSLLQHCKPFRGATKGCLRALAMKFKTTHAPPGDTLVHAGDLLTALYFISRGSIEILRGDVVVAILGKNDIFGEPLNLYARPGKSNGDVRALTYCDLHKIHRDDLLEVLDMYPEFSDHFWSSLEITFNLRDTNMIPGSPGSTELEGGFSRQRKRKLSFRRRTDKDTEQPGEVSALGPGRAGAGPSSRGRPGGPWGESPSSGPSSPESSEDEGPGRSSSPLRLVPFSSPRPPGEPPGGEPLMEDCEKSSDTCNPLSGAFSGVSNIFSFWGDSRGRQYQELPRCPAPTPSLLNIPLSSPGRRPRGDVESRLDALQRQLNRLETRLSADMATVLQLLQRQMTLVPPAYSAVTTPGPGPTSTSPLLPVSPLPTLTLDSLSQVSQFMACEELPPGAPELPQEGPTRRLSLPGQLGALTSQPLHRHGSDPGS
# Procedure, shortened: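 Cell line hERG-U2OS; dye FluxOR II, 1 h RT dark; Tl+ stimulus; ex 480/em 540 nm, read each second for 2 min.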
# [3] = molecular target: Cytochrome P450 3A4 (Homo sapiens) (UniProt P08684); assay: Cytochrome P450 Family 3 Subfamily A Member 4 (CYP3A4) small molecule antagonists: luciferase reporter qHTS assay (AID 1671201)
# Chain of Cytochrome P450 3A4 (Homo sapiens) (P08684 whole entry, looked up): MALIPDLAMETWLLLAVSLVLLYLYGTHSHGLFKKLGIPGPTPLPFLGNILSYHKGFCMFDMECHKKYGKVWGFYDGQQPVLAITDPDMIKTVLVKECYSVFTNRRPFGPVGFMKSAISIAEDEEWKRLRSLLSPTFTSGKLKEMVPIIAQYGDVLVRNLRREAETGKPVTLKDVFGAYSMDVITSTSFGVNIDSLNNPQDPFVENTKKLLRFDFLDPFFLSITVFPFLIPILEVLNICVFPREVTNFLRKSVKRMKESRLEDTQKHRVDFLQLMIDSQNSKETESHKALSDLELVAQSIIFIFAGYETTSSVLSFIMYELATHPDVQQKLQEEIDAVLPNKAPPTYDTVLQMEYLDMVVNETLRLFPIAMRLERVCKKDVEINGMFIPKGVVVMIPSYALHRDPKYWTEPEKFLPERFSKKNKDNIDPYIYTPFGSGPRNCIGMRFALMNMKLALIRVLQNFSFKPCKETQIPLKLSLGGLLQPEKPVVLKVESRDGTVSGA
# Procedure, shortened: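 Room-temperature assay throughout: 10 min compound–enzyme/substrate preincubation, 1 h reaction after NADPH regeneration solution, 20 min detection. Luciferin formed from proluciferin substrate is quantified by luminescence.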
# Note: nearly all actives have a fitted effect of over 50% in size.
# Potency is the fitted concentration of half-maximal effect.
SMILES,Potency [1],Potency [2],Potency [3]
Brc1ccccc1-c1ccccc1,16.6 µM (active),31.4 µM (active),inactive
C(=C/c1ccccc1)/c1ccccc1,inactive,inactive,inactive
NCCCCCCNCCCCCCN,inactive,inactive,3.5 µM (active)
OCCCc1cccnc1,inactive,inactive,15.9 µM (active)
OCCCCl,inactive,inactive,inactive
CCCCCCCC/C=C\CCCCCCCC(=O)N(C)CC(=O)O,inactive,inactive,inactive
CCN=c1cc2oc3cc(NCC)c(C)cc3c(-c3ccccc3C(=O)OCC)c-2cc1C,inactive,2.45 µM (active) and 2.19 µM (active),999 nM (active) and 2 µM (active)
C=C(C)C(=O)OCCC[Si](Cl)(Cl)Cl,inactive,inactive,12.7 µM (active)
CCC(C)C(=O)OC (configuration not stated),inactive,inactive,inactive
CCCOc1sc(C(=O)N2CCC(c3cc(CN)ccc3F)CC2)c(C)c1Br,73 µM (active),5.65 µM (active),10.3 µM (active)
CCN(CC)c1cccc(C)c1,inactive,inactive,inactive
O=C(O)Cc1ccc(OCCNC[C@H](O)c2ccccc2)cc1,inactive,inactive,inactive
O=C[C@H](O)[C@H](O)[C@H](O)CO,inactive,inactive,inactive
CCCC(C)CCC(C)=O (configuration not stated),inactive,inactive,inactive
C/C=C/c1ccc(OC)c(OC)c1,25.2 µM (active),inactive,20 µM (active)
O=C1c2c(O)ccc([N+](=O)[O-])c2C(=O)c2c([N+](=O)[O-])ccc(O)c21,7.03 µM (active),inactive,12.5 µM (active)
c1ccc2c(c1)CCC2,inactive,inactive,inactive
Cc1cc(=O)[nH]c(=O)[nH]1,inactive,inactive,inactive
O=C(Nc1ccc(Cl)cc1)Nc1ccc(Cl)c(C(F)(F)F)c1,25.7 µM (active),inactive,inactive
CC1(C)C(=O)N(Br)C(=O)N1Br,inactive,inactive,inactive
CN(C)CCCN1c2ccccc2Sc2ccc(C(F)(F)F)cc21,3.63 µM (active),2.68 µM (active),inactive
CCCCCCCCC(C)=O,inactive,inactive,inactive

SMILES,Potency [1],Potency [2],Potency [3]
CCC1CCCCC1,inactive,inactive,inactive
CCCC(CC)CCCCCCCN (configuration not stated),5.15 µM (active),28.2 µM (active),3.25 µM (active)
CCCCCCCC(OC)OC,inactive,inactive,inactive
CC1CCCCN1CCCOC(=O)c1ccc(OC2CCCCC2)cc1 (configuration not stated),inactive,2.68 µM (active),inactive
Cc1cccc(C)n1,39.9 µM (active),inactive,inactive
CN(C)c1ccc(N=Nc2ccccc2C(=O)O)cc1,25.2 µM (active),inactive,inactive
CC(=O)OC(OC(C)=O)c1ccc([N+](=O)[O-])o1,45.6 µM (active),inactive,inactive
CC(C)CCOCCC(C)C,inactive,inactive,inactive
C[C@]12CC[C@H]3C(=CCc4cc(O)ccc43)[C@@H]1CCC2=O,35.6 µM (active),inactive,20 µM (active)
CC(C)(C)c1cc(CCC(=O)NCCCCCCNC(=O)CCc2cc(C(C)(C)C)c(O)c(C(C)(C)C)c2)cc(C(C)(C)C)c1O,inactive,inactive,2.83 µM (active)
C=CC(=O)OCC(O)COc1ccccc1 (configuration not stated),35.6 µM (active),inactive,inactive
CCc1c(Br)c(Br)c(Br)c(Br)c1Br,11.2 µM (active),inactive,inactive
CCO[Si](C)(C)OCC,inactive,inactive,inactive
CCC(C)(C)c1cc(O)c(C(C)(C)CC)cc1O,inactive,inactive,inactive
CCNc1nc(NC(C)CC)nc(OC)n1 (configuration not stated),25.2 µM (active),inactive,inactive
CCCCOc1ccc(C(=O)CCN2CCCCC2)cc1,inactive,,inactive
C[Si](C)O[Si](C)C,inactive,inactive,inactive
CCCCCCCCCCCCCc1ccccc1,inactive,,inactive
Clc1ccc(C(c2ccccc2Cl)C(Cl)Cl)cc1 (configuration not stated),inactive,,inactive
Cn1cnc2ncnc(N)c21,17.7 µM (active),inactive,inactive
COC(=O)C1=C(C)NC(C)=C(C(=O)OCCCN2CCC(c3ccccc3)(c3ccccc3)CC2)C1c1cccc([N+](=O)[O-])c1 (configuration not stated),,1.51 µM (active),
Cc1cc2c(C(C)C)c(O)c(O)c(C=O)c2c(O)c1-c1c(C)cc2c(C(C)C)c(O)c(O)c(C=O)c2c1O,inactive,inactive,inactive
